G9a inh = blocks human histone lysine methyltransferase G9a; Q96KQ7; G9a H3K9 monomethylation, AlphaScreen, 2 h; Potency, µM (doses to about 102 µM), for inactives: at the top dose activity, negative = inhibition, actives largely listed as inhibitors; 8.8% of 350,000 active; AID 504332; further: on the % scale 0 is the no-effect control and ±100 the full control effect; nearly all actives have a fitted effect of over 75% in size
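Compounds were preincubated with 20 nM G9a for 15 min, after which biotinylated H3K9 peptide (500 nM) and SAM (20 uM) started a 2 h room-temperature reaction. Monomethylated product was quantified by antibody-based AlphaScreen chemiluminescence.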
Sfp inh = blocks B. subtilis Sfp PPTase activity; 3.5% of 310,000 active; Q9F4F7; Potency, µM, inactives show largest response in the series, negative = inhibition, hits mostly inhibitors; Biochemical Sfp PPTase activity, qHTS;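 further: the enzyme is Sfp with the accession as filed and its product quenches rhodamine fluorescence; 0% = enzyme reaction without inhibitor and -100% = no enzyme wells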
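Step 1, compound plus 15 nM Sfp-PPTase, 15 min, room temperature. Step 2, add rhodamine-CoA (5 uM) and BHQ-2-YbbR (12.5 uM). Step 3, read 525/598 nm fluorescence at 0 and 30 min.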
HP1b binding inh = inhibitors of HP1-beta chromodomain binding to methylated histone tails; 0.56% of 390,000 active; P83916; Potency, µM (series often up to 114 µM), for the others: at the highest dose activity change, negative = inhibition, usual class: inhibitors; AlphaScreen HP1-beta / biotin-H3K9me3 peptide binding; further: nearly all actives have a fitted effect of over 70% in size
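HP1-beta protein (50 nM final) preincubated 30 min at room temperature with biotinylated H3(1-18)K9me3 peptide (50 nM) in PBS pH 7.4, 0.01% Tween-20, then compound added for 30 min. AlphaScreen streptavidin donor/nickel chelate acceptor beads (10 ug/mL final), 30 min dark, luminescence read.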
JMJD2A Tudor inh = JMJD2A Tudor domain (human) inhibition | AlphaScreen JMJD2A-Tudor / H3K4me3 peptide binding | Potency, µM (titrated, usually from 114 µM), without a hit: at the highest dose activity change, negative = inhibition, hits mostly inhibitors | O75164 | AID 504339 | 4.4% of 390,000 active; further: on the % scale 0 is the no-effect control and ±100 the full control effect; nearly all actives have a fitted effect of over 50% in size
Target sequence (O75164 whole entry, looked up, the tested form may be a part): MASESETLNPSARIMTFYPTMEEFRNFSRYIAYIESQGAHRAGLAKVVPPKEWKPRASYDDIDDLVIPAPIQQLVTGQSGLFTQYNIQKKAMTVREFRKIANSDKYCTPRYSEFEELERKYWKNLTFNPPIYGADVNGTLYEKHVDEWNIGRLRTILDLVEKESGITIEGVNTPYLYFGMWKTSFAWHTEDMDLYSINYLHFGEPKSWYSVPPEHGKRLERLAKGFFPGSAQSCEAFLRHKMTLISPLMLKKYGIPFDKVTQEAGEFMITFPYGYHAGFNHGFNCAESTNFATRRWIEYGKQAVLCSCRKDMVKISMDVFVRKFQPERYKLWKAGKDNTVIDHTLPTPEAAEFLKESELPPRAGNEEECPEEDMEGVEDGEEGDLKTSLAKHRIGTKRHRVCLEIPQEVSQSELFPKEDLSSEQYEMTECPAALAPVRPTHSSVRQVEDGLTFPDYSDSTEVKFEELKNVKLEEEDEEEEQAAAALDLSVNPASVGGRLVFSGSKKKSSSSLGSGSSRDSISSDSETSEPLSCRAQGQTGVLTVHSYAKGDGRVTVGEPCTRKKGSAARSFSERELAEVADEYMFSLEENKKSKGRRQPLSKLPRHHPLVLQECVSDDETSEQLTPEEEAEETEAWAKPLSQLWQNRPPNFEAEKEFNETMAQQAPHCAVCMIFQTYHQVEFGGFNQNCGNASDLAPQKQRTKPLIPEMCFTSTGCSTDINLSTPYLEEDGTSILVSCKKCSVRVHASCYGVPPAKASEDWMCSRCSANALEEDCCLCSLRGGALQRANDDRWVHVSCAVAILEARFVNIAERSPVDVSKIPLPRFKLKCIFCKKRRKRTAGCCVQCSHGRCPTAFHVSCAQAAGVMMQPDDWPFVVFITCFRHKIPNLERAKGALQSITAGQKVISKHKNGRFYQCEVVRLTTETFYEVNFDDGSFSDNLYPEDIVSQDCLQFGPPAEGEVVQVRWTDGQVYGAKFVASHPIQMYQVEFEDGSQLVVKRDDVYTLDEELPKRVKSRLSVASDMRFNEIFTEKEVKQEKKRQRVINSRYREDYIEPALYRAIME
BAZ2B block = BAZ2B (human) inhibition; AlphaScreen BAZ2B-H3K14Ac peptide displacement; Potency, µM (highest dose often 114 µM), for the others: top-dose activity change, negative = inhibition, hits mostly inhibitors; 4.4% of 360,000 active; AID 504333; further: on the % scale 0 is the no-effect control and ±100 the full control effect; nearly all actives have a fitted effect of over 60% in size
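AlphaScreen displacement of biotin-H3(5-23)K14Ac peptide (50 nM final) from BAZ2B (50 nM final) in PBS pH 7.4, 0.01% Tween-20; complex preformed 30 min RT, then compounds (top 110 uM) 30 min RT, beads 20 min dark.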
ALOX12 inh = inhibitors of human 12S-lipoxygenase ALOX12; 1.1% of 580,000 active; Potency, µM (series often up to 108 µM), inactives show top-dose activity change, negative = inhibition, actives largely listed as inhibitors; purified 12hLO, xylenol orange hydroperoxide absorbance; P18054; further: on the % scale 0 is the no-effect control and ±100 the full control effect
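Hydroperoxide product was detected by ferrous iron/xylenol orange as the 573 to 405 nm absorbance ratio. Arachidonic acid at 40 uM (final) was turned over for 30 min at room temperature by 150 nM human 12hLO, pH 7.0 Hepes buffer, after 15 min compound preincubation.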
* hit, by the source's call; [ ] = dose if it differs, or a comment. Only some compounds are listed: those with a hit (about 8.7% of all), similar ones and a draw of the others. The call rests on the fitted dose curve; in most records, active means well fitted curve in the direction sought with a large enough effect; inconclusive means small, poorly fitted or top-dose-only effect, or another doubt; inactive means no such curve, though single readings can be large; an effect the other way counts as inactive or inconclusive. Potency means the concentration at half of the fitted maximal effect.

Screening COc1ccc2nc([C@H]3CCN(Cc4ccc(F)cc4)C3)[nH]c2c1 returned ALOX12 inh 2.2%[176 µM].
Screening CS(=O)(=O)N1CCc2ccc(NC(=O)C3CCCO3)cc2C1 (stereo not drawn) returned G9a inh 79.4µM*, Sfp inh 4.6%, HP1b binding inh 52.4%, JMJD2A Tudor inh -11.7%, BAZ2B block -9.9% and ALOX12 inh 9.7%.
For CN1C(=S)N(c2ccccc2)C(=O)/C1=C/c1cccs1 the results were G9a inh 9.2%[59 µM], Sfp inh 13.0%, HP1b binding inh 17.0%, JMJD2A Tudor inh -21.4%, BAZ2B block 4.3% and ALOX12 inh 3.4%.
COC(=O)c1ccc(C2C(C(=O)c3ccco3)=C(O)C(=O)N2CC2CCCO2)cc1 (stereo not drawn) was read as G9a inh 44.7µM*, Sfp inh -0.2%, HP1b binding inh 31.4%, JMJD2A Tudor inh 17.6%, BAZ2B block -24.4% and ALOX12 inh inconclusive.
`CC(=O)Oc1cccc2c1C(=O)c1c(OC(C)=O)cc(C(=O)O)cc1C2=O` gave G9a inh 3.55µM*, Sfp inh -0.1%, HP1b binding inh 17.5%, JMJD2A Tudor inh inconclusive, BAZ2B block inconclusive and ALOX12 inh -16.0%.
Screening O=S(=O)(Nc1cccc2cccnc12)C1CC1 returned HP1b binding inh -13.5% and JMJD2A Tudor inh 50.1µM*.
Oc1ccc2ccccc2c1CNc1ccccc1 was read as HP1b binding inh -28.5%[57 µM], JMJD2A Tudor inh inconclusive and ALOX12 inh inconclusive.
`Cc1ccc(C2C(C#N)=C(N)N(c3cccnc3)C3=C2C(=O)CCC3)s1` (stereo not drawn) gave G9a inh 39.8µM*, Sfp inh -6.7%, HP1b binding inh 49.0%, JMJD2A Tudor inh -31.6%, BAZ2B block inconclusive and ALOX12 inh inconclusive.
Screening Cc1ccc(-n2c(C)cc(C(=O)CN3CCOCC3)c2C)cc1C returned G9a inh -32.8%, Sfp inh -1.1%, HP1b binding inh 9.3%, JMJD2A Tudor inh -35.0%, BAZ2B block -33.3% and ALOX12 inh 3.5%.
`Cc1noc(C)c1[S+](=O)([O-])N1CCc2nc(C(C)C)nc(-c3ccc(Cl)cc3)c2CC1` gave ALOX12 inh 8.0%[6.33 µM].
Screening CCOc1cc(/C=C2/C(=O)ON=C2C)ccc1OCc1ccccc1F returned G9a inh inconclusive, Sfp inh 20µM*, HP1b binding inh 2.8%, JMJD2A Tudor inh inconclusive, BAZ2B block inconclusive and ALOX12 inh inconclusive.
CC1(C)Cc2nc3sc4c(NCCO)ncnc4c3cc2CS1 was read as Sfp inh -11.0%, HP1b binding inh 8.4%, JMJD2A Tudor inh -30.2%, BAZ2B block -20.0% and ALOX12 inh 1.6%.
Cc1cc(C(C)(C)C)cc(C)c1CS(=O)(=O)CCCO was read as ALOX12 inh 59.0%.
`CC(C)(C)NC(=S)NCc1ccco1` gave G9a inh 79.4µM*, Sfp inh 3.55µM*, HP1b binding inh -3.8%, JMJD2A Tudor inh -16.0%, BAZ2B block -9.4% and ALOX12 inh inconclusive.
Screening Cn1ccnc1-c1ccc(N2CCCC(CO)(Cc3cccc(Cl)c3)C2)nn1 (stereo not drawn) returned ALOX12 inh 93.3%.
Screening COc1ccc(C(=O)CSc2nnc(-c3ccco3)n2C)cc1 returned G9a inh -7.9%[59 µM], Sfp inh -7.9%, HP1b binding inh 31.7%, JMJD2A Tudor inh -8.8%, BAZ2B block 4.9% and ALOX12 inh 0.6%.
For CCOC(=O)c1cnc2ccc(Cl)cc2c1Nc1ccc(S(=O)(=O)Nc2ncccn2)cc1 the results were G9a inh -4.7%, Sfp inh 10.7%, HP1b binding inh 26.4%, JMJD2A Tudor inh -6.0%, BAZ2B block -20.2% and ALOX12 inh -14.6%.
`CCC(=O)NC1=C(Nc2ccc(N)cc2)C(=O)c2ccccc2C1=O` gave G9a inh 50.1µM*, Sfp inh -0.7%, HP1b binding inh inconclusive, JMJD2A Tudor inh -22.7%, BAZ2B block inconclusive and ALOX12 inh 1.8%.
For CCOC(=O)c1c(C)oc2c1c(CN1CCN(C(=O)OCC)CC1)c(O)c1ccccc12 the results were G9a inh 3.16µM*, Sfp inh -20.5%, HP1b binding inh -26.5%, JMJD2A Tudor inh inconclusive, BAZ2B block inconclusive and ALOX12 inh inconclusive.
Screening c1ccc(-c2csc(Nc3cccnc3)n2)cc1 returned G9a inh -26.9%, Sfp inh 31.6µM*, HP1b binding inh 14.8%, JMJD2A Tudor inh -0.7%, BAZ2B block -26.9% and ALOX12 inh 50.4%.
COc1ccc(CCc2nc3nccc(-c4cccnc4)n3n2)cc1OC was read as ALOX12 inh 53.5%.
CCOC(=O)c1ccccc1NC(=O)Cn1c(-c2nonc2N)nc2ccccc21 was read as G9a inh -2.1%, Sfp inh 28.2µM*, HP1b binding inh 31.5%, JMJD2A Tudor inh -3.0%, BAZ2B block 5.1% and ALOX12 inh -18.1%.
COc1ccc(C(=O)NCC(c2ccco2)N2CCc3ccccc32)c(OC)c1 (stereo not drawn) was read as G9a inh 23.4%[2.33 µM], HP1b binding inh -10.6%, JMJD2A Tudor inh -22.6%, BAZ2B block inconclusive and ALOX12 inh -4.1%.
Screening COc1ccccc1N1CCN(CC(=O)Nc2nccs2)CC1 returned G9a inh 18.3%, Sfp inh 1.9%, HP1b binding inh 20.9%, JMJD2A Tudor inh -14.6%, BAZ2B block -20.5% and ALOX12 inh 20µM*.
`O=C(NC1CCCCC1)NC1CC2CCC(C1)N2C(=S)NCc1ccco1` (stereo not drawn) gave G9a inh -25.7%[59 µM], Sfp inh 44.7µM*, HP1b binding inh 10.7%, JMJD2A Tudor inh -18.5%, BAZ2B block -11.0% and ALOX12 inh 3.8%.
Screening COc1cccc(N2CCN(C3C4CC5CC(C4)CC3C5)CC2)c1 (stereo not drawn) returned G9a inh 50.1µM*, Sfp inh -7.2%, HP1b binding inh 17.4%, JMJD2A Tudor inh -11.7%, BAZ2B block inconclusive and ALOX12 inh inconclusive.
`CSc1ncc(CN2CCc3c([nH]c4ccccc34)C2c2cccc(C)n2)cn1` (stereo not drawn) gave G9a inh inconclusive, Sfp inh 14.6%, HP1b binding inh 5.3%, JMJD2A Tudor inh inconclusive, BAZ2B block inconclusive and ALOX12 inh -10.0%.
`CCCCCCCn1c(=N)n(CC(O)c2ccco2)c2ccccc21` (stereo not drawn) gave G9a inh 79.4µM*, Sfp inh 0.8%, HP1b binding inh 13.8%, JMJD2A Tudor inh -30.5%, BAZ2B block -34.1% and ALOX12 inh -16.2%.
`O=C(COc1cccc2ccccc12)N/N=C/c1ccco1` gave Sfp inh -9.6%, HP1b binding inh 18.0%, JMJD2A Tudor inh -21.2%, BAZ2B block inconclusive and ALOX12 inh 1.5%.
Screening CCOc1nc2ccccc2cc1/C=C/C(=O)O returned G9a inh 50.1µM*, Sfp inh 12.0%, HP1b binding inh 50.9%, JMJD2A Tudor inh 0.7%, BAZ2B block -0.9% and ALOX12 inh -10.1%.
For COc1c(C)cccc1C(=O)N1CCC2(CC1)CNC(C(=O)O)C2 (stereo not drawn) the results were ALOX12 inh 48.9%.
CCOC(=O)c1cnc2ccc(Cl)cc2c1Nc1ccc(N2CCOCC2)cc1 was read as G9a inh 7.08µM*, HP1b binding inh inconclusive, JMJD2A Tudor inh 35.5µM*, BAZ2B block 14.1µM* and ALOX12 inh -23.7%.

Screens from PubChem.
